Screening data: PubChem, National Center for Advancing Translational Sciences (NCATS)
In the library only some 10% were active in any assay of this set; here they are far more common.
Pf growth 96h: P. falciparum growth inhibition at 96 hour, primary screen for plastid delayed-death inhibitors; P. falciparum luciferase reporter growth, 96 h; Potency, µM (highest dose often 28.7 µM), inactives show top-dose activity change, negative = inhibition, actives largely listed as inhibitors; 320,000 compounds, 6.9% hits; active = well fitted inhibition curve with a large enough effect; inconclusive = small, poorly fitted or top-dose-only effect, or another doubt; inactive = no such curve, though single readings can be large or run the other way; note: potency is the fitted concentration of half-maximal effect; % is set by controls: 0 for no effect and ±100 for the full control effect
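Two parasite generations (96 h, 37 C, 5% CO2) of compound exposure in infected erythrocytes (0.05% parasitemia, 2% hematocrit). Luciferase-reporter P. falciparum; decreased luminescence indicates inhibited growth, aimed at apicoplast-acting delayed death.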
NS1 inh: inhibitors of influenza NS1 protein function; 270,000 compounds, 0.4% hits; Potency, µM (top dose mostly 46.1 µM), without a hit: at the top dose activity, positive = more growth; note: potency is the fitted concentration of half-maximal effect; actives are rising curves; nearly all actives have a fitted effect of over 50% in size
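Read-out: OD600 growth recovery of NS1-expressing budding yeast. Cells grown overnight at 30C in -URA glucose medium, washed, resuspended and diluted 1:100 in 2% galactose assay medium, pH 6.0. Same strain lacking NS1 served as positive control.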
SARS PLpro yeast: SARS-CoV PLP inhibition in yeast | 330,000 compounds, 0.19% hits | S. cerevisiae expressing SARS-CoV PLpro, growth rescue | Potency, µM (titrated, usually from 32.9 µM), without a hit: top-dose activity, positive = growth rescue, hits mostly activators; note: potency is the fitted concentration of half-maximal effect; 0% is about no effect; nearly all actives have a fitted effect of over 55% in size
Pf growth 48h: inhibits P. falciparum growth in the first generation, 48 h; 310,000 compounds, 5.9% hits; AID 504832; Potency, µM (doses to about 28.7 µM), without a hit: at the top dose activity change, negative = inhibition, actives largely listed as inhibitors; P. falciparum luciferase growth in erythrocytes, 48 h; active = well fitted inhibition curve with a large enough effect; inconclusive = small, poorly fitted or top-dose-only effect, or another doubt; inactive = no such curve, though single readings can be large or run the other way; note: potency is the fitted concentration of half-maximal effect; % is set by controls: 0 for no effect and ±100 for the full control effect
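Read-out is firefly luciferase luminescence from an integrated reporter in P. falciparum, so falling signal marks reduced parasite growth. Infected erythrocytes were at 2% hematocrit and 0.1% parasitemia (final) in Albumax-supplemented RPMI 1640.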
NS1 inh valid: validation of influenza NS1 protein function inhibitors | shares compounds with NS1 inh | influenza NS1 function cell assay, 15-point titration | activity change, negative = inhibition, % at 32.9 µM | 1,400 tested, under 10 active | AID 492980; note: 0% is about no effect
An asterisk follows results filed as active. Unless noted, calls come from the whole dose curve.

For COc1ccc(-c2noc(CN(C)Cc3ccccc3)n2)cc1 the results were Pf growth 96h inconclusive, NS1 inh -14%, SARS PLpro yeast 2% and Pf growth 48h 21%.
Screening COc1ccc(NS(=O)(=O)c2cc(NC(=O)/C=C/c3cc(OC)ccc3OC)ccc2N2CCCCC2)cc1 returned Pf growth 96h 2.6µM*, NS1 inh 10µM*, SARS PLpro yeast 0%, Pf growth 48h 4.1µM* and NS1 inh valid 17.
Screening Cc1[nH]c2ccccc2c1C(O)CN1CCN(c2cccc(C(F)(F)F)c2)CC1 (configuration not stated) returned Pf growth 96h inconclusive, NS1 inh inconclusive, SARS PLpro yeast -13%, Pf growth 48h inconclusive and NS1 inh valid inconclusive.
CCOC(=O)C(C)Sc1nc2c(cnn2-c2ccc(F)cc2)c(=O)[nH]1 (configuration not stated) was read as Pf growth 96h -25%, NS1 inh 0%, SARS PLpro yeast 0% and Pf growth 48h -6%.
For COc1ccc(C(=O)Cn2nnc(-c3ccccc3NC(=O)c3ccco3)n2)cc1 the results were Pf growth 96h -24%, NS1 inh 10µM*, SARS PLpro yeast 3%, Pf growth 48h 8.3µM* and NS1 inh valid 9.
Screening Cc1ccc(-n2c(Cc3cccn3C)nnc2SCC(=O)N2CCc3ccccc32)cc1 returned NS1 inh 7.9µM*, SARS PLpro yeast -4%, Pf growth 48h inconclusive and NS1 inh valid -19.
Screening CC1CCc2cc(F)ccc2N1C(=O)CSc1nnc2c(n1)[nH]c1ccc(F)cc12 (configuration not stated) returned Pf growth 96h inconclusive, NS1 inh inconclusive, SARS PLpro yeast 4%, Pf growth 48h 1µM* and NS1 inh valid 3.
For O=C(CSCc1ccc(Br)cc1)NCc1ccccn1 the results were Pf growth 96h 110%, NS1 inh -2%, SARS PLpro yeast -2% and Pf growth 48h -3%.
Screening O=C(N/N=C/c1cn(Cc2ccccc2)c2ccccc12)c1cc(O)cc(O)c1 returned Pf growth 96h inconclusive, NS1 inh 14µM*, SARS PLpro yeast 4%, Pf growth 48h inconclusive and NS1 inh valid -2.
For COc1cccc(/C=C2\C(=O)N(c3cccc(C)c3)C(=O)c3ccccc32)c1 the results were Pf growth 96h inconclusive, NS1 inh inconclusive, SARS PLpro yeast -18%, Pf growth 48h inconclusive and NS1 inh valid inconclusive.
For CCOc1ccc(CNCCc2ccc(S(N)(=O)=O)cc2)cc1 the results were Pf growth 96h 92%, NS1 inh 1%, SARS PLpro yeast 0% and Pf growth 48h -13%.
Screening Cc1nnc(SCC(=O)Nc2nc3c(s2)CC(C)CC3)s1 (configuration not stated) returned Pf growth 96h -12%, NS1 inh inconclusive, SARS PLpro yeast -1%, Pf growth 48h 18% and NS1 inh valid 15.
`CCOc1ccc(C(=O)C(CCC(CN(C)C)C(=O)c2ccc(OCC)cc2)CN(C)C)cc1` (configuration not stated) gave Pf growth 96h inconclusive, NS1 inh -15%, SARS PLpro yeast -25% and Pf growth 48h inconclusive.
For CCOC(=O)Cc1csc(SCC(=O)NC2CCC(C)CC2)n1 (configuration not stated) the results were Pf growth 96h 34%, SARS PLpro yeast -6% and Pf growth 48h 6%.
For O=C(Nc1cccnc1)C1CCC(CNS(=O)(=O)c2cccc3nsnc23)CC1 (configuration not stated) the results were Pf growth 96h -26%, NS1 inh -10%, SARS PLpro yeast -2% and Pf growth 48h inconclusive.
For O=C(CSc1nnc(-c2cc3ccccc3cc2O)n1Cc1ccco1)c1ccc(F)cc1 the results were Pf growth 96h inconclusive, NS1 inh 8.9µM*, SARS PLpro yeast 0% and NS1 inh valid -29.
For CSc1cc(-c2ccc(Cl)cc2)c(C(=O)NN)s1 the results were Pf growth 96h 12µM*, NS1 inh inconclusive, SARS PLpro yeast 5%, Pf growth 48h inconclusive and NS1 inh valid -20.
For O=C(CC1NCCNC1=O)Nc1ccc2c(c1)OCO2 (configuration not stated) the results were Pf growth 96h 5%, NS1 inh 1.1µM*, SARS PLpro yeast 7% and NS1 inh valid 6.
`CCN1CCCC1CN(Cc1cc2cc(C)ccc2[nH]c1=O)C(=O)Nc1ccccc1OC` (configuration not stated) gave Pf growth 96h inconclusive, NS1 inh 11µM*, SARS PLpro yeast 5%, Pf growth 48h inconclusive and NS1 inh valid -6.
For CCc1ccccc1-n1ncc(C(=O)Nc2ccccc2OC)c1C the results were Pf growth 96h 13µM*, NS1 inh -144%, SARS PLpro yeast -24% and Pf growth 48h 12µM*.
Screening CNc1c(NC(=O)C2CCC(C)CC2)c(=O)oc2ccccc12 (configuration not stated) returned Pf growth 96h 5%, NS1 inh -2%, SARS PLpro yeast 2% and Pf growth 48h -13%.
For O=C(c1cncc(Br)c1)N1CCN(S(=O)(=O)c2ccc(Cl)cc2)CC1 the results were Pf growth 96h -5%, NS1 inh 7%, SARS PLpro yeast 0% and Pf growth 48h -9%.
Screening COc1ccc(-n2nc(C(=O)N(C)C)nc2-c2ccccc2)cc1 returned Pf growth 96h 9.3µM*, NS1 inh inconclusive, SARS PLpro yeast -2%, Pf growth 48h 16% and NS1 inh valid 16.
Screening O=C(CCc1nc(-c2ccccc2)no1)NC1CCCCCC1 returned Pf growth 96h -1%, SARS PLpro yeast -26% and Pf growth 48h 6%.
Screening C[n+]1cn(Cc2ccc(C#N)cc2)c2ccccc21 returned Pf growth 96h inconclusive, NS1 inh 0%, SARS PLpro yeast 0% and Pf growth 48h -35%.
Cc1[nH][nH]c(=O)c1C(c1c(C)[nH][nH]c1=O)c1cn(Cc2cccc3ccccc23)c2ccccc12 was read as Pf growth 96h inconclusive, NS1 inh 13µM*, SARS PLpro yeast -10%, Pf growth 48h inconclusive and NS1 inh valid -11.
`CC(OC(=O)c1ccc2c(c1)OCO2)C(=O)NC1CCCCC1C` (configuration not stated) gave Pf growth 96h 5%, SARS PLpro yeast 4% and Pf growth 48h -7%.
O=C(NCc1ccccc1)c1ccc(CN2CCOCC2)cc1 was read as Pf growth 96h 126%, NS1 inh inconclusive, SARS PLpro yeast 4%, Pf growth 48h 55% and NS1 inh valid -1.
For CCCS(=O)(=O)N1CCCC(C(=O)Oc2ccc(C)c(C)c2)C1 (configuration not stated) the results were Pf growth 96h -5%, NS1 inh 7%, SARS PLpro yeast -9% and Pf growth 48h 1%.
Screening COc1ccc(-n2c(Cc3cccn3C)nnc2SCC(=O)Nc2ccc(F)cc2)cc1 returned Pf growth 96h inconclusive, NS1 inh inconclusive, SARS PLpro yeast 7%, Pf growth 48h inconclusive and NS1 inh valid 8.
